KB-3-1 cytotox – KB-3-1 parental cell cytotoxicity | KB-3-1 viability, CellTiter-Glo ATP luminescence, 72 h | Potency, µM (doses to about 46.1 µM), hits mostly cytotoxic | actives 1.4% (n = 400,000) | AID 1347075; further: on the % scale 0 is the no-effect control and ±100 the full control effect; nearly all actives have a fitted effect of over 60% in size
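Here the drug-naive KB-3-1 line serves as comparator for MDR sub-line selectivity; cells received compound titrations, 72 h at 37 °C, then CellTiter-Glo readout.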
KB-V1 cytotox – kills drug-selected multidrug resistant KB-V1 cells | KB-V1 MDR cells viability, CellTiter-Glo, 72 h | Potency, µM (highest dose often 46.1 µM), most hits filed as cytotoxic | actives 3.4% (n = 400,000); further: on the % scale 0 is the no-effect control and ±100 the full control effect; nearly all actives have a fitted effect of over 60% in size
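KB-V1 MDR subline cells in DMEM (phenol-red free, 10% FBS) exposed to compounds in qHTS concentration series for 72 h at 37 degrees C. Viability read by CellTiter-Glo luminescence; concentration-effect curves fitted after normalization and correction.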
HT1080 IDH1KD tx – HT-1080 IDH1 knockdown cell toxicity (counter line); Potency, µM (doses to about 46.1 µM), without a hit: top-dose activity, negative = toxicity, hits mostly cytotoxic; AID 686971; actives 2% (n = 360,000); HT-1080 IDH1 knockdown viability, ATP luminescence, 48 h;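 further: 0% = DMSO wells and -100% = cell-free medium wells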
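Using the IDH1-knockdown HT-1080 line run in the same batch and compound series as the NT line, viability after 48 h at 37 °C was determined by CellTiter-Glo luminescence and expressed as % activity.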
MCF10A rerep – DNA re-replication induction in MCF 10a cells; MCF 10A DNA re-replication, Hoechst nuclear intensity, 48 h; Potency, µM (top dose mostly 46.1 µM), for the others: at the highest dose activity, positive = re-replication, usual class: activators; actives 2.9% (n = 350,000); further: % of control where 0% means no effect; nearly all actives have a fitted effect of over 50% in size
HT1080-NT tox – kills 2HG-producing HT-1080-NT fibrosarcoma cells. HT-1080-NT fibrosarcoma viability, CellTiter-Glo ATP luminescence, 48 h. Potency, µM (titrated, usually from 46.1 µM), for inactives: at the top dose activity, negative = less viability, most hits filed as cytotoxic. actives 1.6% (n = 360,000);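 further: NT is the 2HG producing partner of a matched IDH1 knockdown line; 0% = DMSO-treated cells and -100% = media-only wells without cells; nearly all actives have a fitted effect of over 55% in size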
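750 cells/well, RPMI + 5% FBS; 2 h settle, compound pin-transfer, 48 h at 37 degrees C. CellTiter-Glo 10 min RT, luminescence. Normalized to DMSO and media-only wells.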
SW480 rereplic – DNA re-replication induction in SW480 cells. SW480 DNA re-replication, Hoechst DNA content imaging, 48 h. Potency, µM (top dose mostly 46.1 µM), without a hit: at the top dose re-replication activation, most hits filed as activators. actives 1.8% (n = 340,000). AID 624297; further: % of control where 0% means no effect; nearly all actives have a fitted effect of over 55% in size
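Image-based read-out: total Hoechst fluorescence of nuclei (405 nm excitation, 500-530 nm emission), with hits raising the fraction of high-intensity nuclei. SW480 colon cells incubated 48 hr with compounds at 37 C.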
The depositor's hits bear a star; i = inactive; ? = inconclusive; · = not tested or not shown; [ ] = dose if it differs, or a comment. Hits are enriched below; roughly 7.9% of the tested compounds scored in any of these assays. The call rests on the fitted dose curve; in most records, active means well fitted curve in the direction sought with a large enough effect; inconclusive means small, poorly fitted or top-dose-only effect, or another doubt; inactive means no such curve, though single readings can be large; an effect the other way counts as inactive or inconclusive. Potency means the concentration at half of the fitted maximal effect.

SMILES	KB-3-1 cytotox	KB-V1 cytotox	HT1080 IDH1KD tx	MCF10A rerep	HT1080-NT tox	SW480 rereplic
O=C(O)CCC(=O)OCCN(Cc1ccc(Oc2ccc([N+](=O)[O-])cc2)cc1)C(=O)C(Cl)Cl	i	23µM*	-5%	8%	4%	-1%
CC(C)(C)OC(=O)N[C@@H](Cc1ccccc1)c1nnc(SCC(=O)c2ccc(Cl)cc2)o1	i	16µM*	?	?	?	?
COc1ccc(CC2=C(O)c3ccccc3C(=O)C2=O)cc1	i	i	?	14%	?	1%
COC(=O)C(C)(C)c1cccnc1C#N	i	i	5%	15%	6%	-1%
COc1ccccc1N1CCN(C(c2ccccc2Cl)c2nnnn2C(C)(C)C)CC1 (centres undefined)	?	?	?	27%	-23%	?
CCCCOCCCNC(=O)C[C@@H]1C[C@@]2(C(=O)OC)CCCCC=C2N(CCc2ccc(OC)c(OC)c2)C1=O	i	?	-2%	·	-6%	·
CCOc1ccc(NC(=O)c2cc(S(=O)(=O)N3CCC(C)CC3)cn2C)cc1	i	i	·	·	·	·
CCSc1nnc(NC(=O)c2nc(-c3ccccc3)n(-c3ccccc3)n2)s1	i	?	12%	10µM*	?	-9%
NC(=O)CCCn1c(C(=O)c2cc(Cl)c(N)c(Cl)c2)c2ccc(C(F)(F)F)cc2[n+]1[O-]	i	i	0%	1%	0%	4%
CCCN(CC(=O)Nc1ccccc1C)C(=O)c1ccc(COc2ccccc2)cc1	i	?	-19%	27%	-9%	-3%
COc1ccccc1CN1CCCC(CN(CCN(C)C)C(=O)c2ccc(C)cc2)C1 (centres undefined)	?	i	-14%	-6%	-7%	55%
CCOC(=O)c1cc2c(=O)n3cccc(C)c3nc2n(CCOC)c1=NC(C)=O	i	?	2%	3.7µM*	-1%	5.8µM*
COC(=O)CN(C(=S)Nc1ccc(F)cc1)C1CC(=O)N(c2ccccc2)C1=O (centres undefined)	i	i	-2%	-3%	-3%	-1%
O=C(CCl)Nc1cc2[nH]c(=O)[nH]c2cc1Br	?	15µM*	6.5µM*	21µM*	10µM*	?
CCN1C/C(=C/c2ccc(N3CCOCC3)cc2)C(=O)/C(=C/c2ccc(N3CCOCC3)cc2)C1	?	18µM*	21µM*	23µM*	?	16µM*
O=C(COc1ncnc2c1cnn2-c1ccccc1)Nc1ccc(S(=O)(=O)N2CCCCC2)cc1	i	21µM*	-17%	3%	-18%	-1%
CCCOc1ccc(C(=O)Nc2ccc(C)cc2[N+](=O)[O-])cc1	i	i	6%	?	12%	-1%
COCCN(CC1CCCN(C2Cc3ccccc3C2)C1)C(=O)CCC(N)=O (centres undefined)	i	i	-15%	?	-10%	-3%
Cc1csc(NC(=O)CSc2[nH]c(=O)ncc2C)n1	i	?	2%	0%	5%	-3%
CCOC(=O)N1CCC(n2c(SCC(=O)c3ccccc3)nc3ccsc3c2=O)CC1	i	i	10%	0%	1%	-3%
Cn1c(=O)[nH]c(=O)c2c1nc(N1CCCCC1)n2CCSc1nc2ccccc2o1	i	i	10%	14%	-2%	-3%
O=C(C(Cl)Cl)N1c2ccccc2OCC1c1ccccc1 (centres undefined)	18µM*	?	-19%	?	-10%	-1%
c1ccc(Cn2nnc3c(N4CCCCCC4)ncnc32)cc1	?	i	-25%	?	-22%	8%
COc1ccc(-c2noc(-c3ccc(Cl)cc3[N+](=O)[O-])n2)cc1OC	i	18µM*	-1%	-3%	9%	0%
CCCCc1ccc(C2C3=C(CC(C)(C)CC3=O)NC3=C2C(=O)c2ccccc23)cc1 (centres undefined)	?	16µM*	-19%	-3%	-6%	-8%
SMILES	KB-3-1 cytotox	KB-V1 cytotox	HT1080 IDH1KD tx	MCF10A rerep	HT1080-NT tox	SW480 rereplic
CCCC1CCc2c(sc(N)c2C(N)=O)C1 (centres undefined)	i	16µM*	20%	?	11%	0%
COc1c(C)cc(Br)cc1C(=O)Nc1cccc(NC(=O)c2ccco2)c1	i	3.3µM*	9%	?	-1%	-2%
CCc1ccc(NC(=O)COc2ccc(/C=C(/C#N)c3nc4ccccc4[nH]3)cc2OC)cc1	1.5µM*	?	?	?	?	?
Cc1c(C(=O)N/N=C/c2ccc(Cl)cc2)[nH]c2ccc(Cl)cc12	1µM*	?	3.3µM*	?	5.8µM*	2.1µM*
CCOC(=O)N1CCN(c2nc(-c3ccccc3)c3ccccc3n2)CC1	i	i	8%	8.2µM*	?	16µM*
Cc1cnc(C)c(N2CCC(C(=O)NCc3cccs3)CC2)n1	i	i	3%	6%	2%	1%
CSc1cccc(NC(=O)COC(=O)C2(c3ccccc3)CC2)c1	i	18µM*	13%	0%	12%	?
CCC(CC)C(=O)N(C)c1c(C)nc2c(OCc3ccc(OC(F)F)cc3)cccn12	i	?	-3%	·	-20%	·
CN1/C(=N\O)c2cccc3cccc1c23	?	?	-18%	18µM*	-22%	19%
O=C(NCc1ccco1)c1ccc2c(c1)N(Cc1ccc(Cl)cc1)C(=O)c1ccccc1S2=O (centres undefined)	i	i	·	·	·	·
Cc1ccc(-n2c(=O)c3c(C)c(C)sc3n(CC(=O)NCc3ccccc3)c2=O)cc1C	i	i	·	·	·	·
COc1cccc(CNC(=O)Cn2ncc3c4ccccc4n(Cc4ccccc4)c3c2=O)c1	i	i	·	·	·	·
COc1ccc(N=C2NN=C(c3c(C)[nH]c4ccccc34)CS2)cc1	?	i	?	18µM*	?	?
CC1(C(=O)NC2CCCCCC2)CCC(=O)N1Cc1ccc2c(c1)OCO2 (centres undefined)	i	21µM*	-1%	1%	-1%	20%
CCOc1cc2c3c(c1)C(C)CC(C)(C)N3C(=O)C2=O (centres undefined)	i	15µM*	3%	?	5%	?
O=C(CN(C1CCCCC1)S(=O)(=O)c1ccc(F)cc1)NCc1ccncc1	i	8.2µM*	15%	-11%	3%	-4%
CCOc1ccc(NS(=O)(=O)c2cc(OC)ccc2OC)cc1	i	?	?	-4%	-2%	0%
Cc1ccc2oc(-c3cccc(N)c3)nc2c1	i	?	-14%	-42%	-9%	-8%
